Measured values reported in PubChem BioAssay (Tox21).
Inconclusive results are not listed. Active and inactive are the calls of the source. Calls follow the shape of the dose curve; as a rule, active = well fitted curve in the direction sought with a large enough effect in the repeat runs; inconclusive = weak or mixed curves; inactive = no such curve, though single readings can be large; an effect the other way counts as inactive or inconclusive.

Tests used:
[1] = qHTS assay for identifying genotoxic compounds that show differential cytotoxicity against isogenic chicken DT40 cell lines with known DNA damage response pathways - wild type cell line (AID 743012); also: nearly all actives have a fitted effect of over 60% in size
Method in brief: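 Parental DNA repair-proficient DT40 cells, 300 per well, were pre-incubated ~0.5 h at 37 C/5% CO2, pin-dosed with compounds in DMSO, then incubated 40 h. Viability was read as CellTiter-Glo luminescence after 30 min at room temperature.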

[2] = qHTS assay for identifying genotoxic compounds that show differential cytotoxicity against isogenic chicken DT40 cell lines with known DNA damage response pathways - Rev3 mutant cell line (AID 743014); also: nearly all actives have a fitted effect of over 55% in size
[3] = qHTS assay for identifying genotoxic compounds that show differential cytotoxicity against isogenic chicken DT40 cell lines with known DNA damage response pathways - Rad54/Ku70 mutant cell line (AID 743015); also: nearly all actives have a fitted effect of over 60% in size
Excerpt: National Center for Advancing Translational Sciences [NCATS]
NIH Chemical Genomics Center [NCGC]
U.S. Environmental Protection Agency [EPA]
National Institutes of Environmental Health Sciences [NIEHS]
National Toxicology Program [NTP]
U.S. Food and Drug Administration [FDA]
DNA repair pathways play a critical role in cellular homeostasis by repairing DNA damage induced by endogenous processes and xenobiotics. Isogenic chicken DT40 cell lines deficient in different DNA repair pathways can be used to identify genotoxic compounds and aid in characterizing the nature of the DNA damage induced. Two DNA repair-deficient cell lines with disrupted genes, Rad54/Ku70 or Rev3, were used to screen the Tox21 10K compound library. Possible genotoxicity was based on the presence of a significant increase in cytotoxicity in one or more of the DNA repair-deficient cell lines compared to that observed in the parental DNA repair-proficient cell line. […]
300 DT40 mutant cells in 5 uL/well were dispensed into white, solid-bottom 1536-well plates using a Multidrop Combi (ThermoFisher Scientific, Waltham, MA) dispenser. […] After 5 uL per well of CellTiter-Glo reagent was added into each well of the assay plates, the plates were incubated for 30 min at room temperature and the luminescence intensity of the plates was measured using a ViewLux (PerkinElmer, Shelton, CT) plate reader.

Measured: Potency
Potency is read from the fitted curve at half-maximal effect.

COC(=O)[C@]12CCC(C)(C)C[C@H]1[C@H]1C(=O)C=C3[C@@]4(C)C=C(C#N)C(=O)C(C)(C)[C@@H]4CC[C@@]3(C)[C@]1(C)CC2
active: [1] 0.596 µM | [2] 0.841 µM | [3] 0.596 µM
